Data from PubChem BioAssay AID1159580 (chemical genetic matrix, 2015).
About 2,000 (36%) of roughly 5,500 compounds were called active. Not shown: some 18% with an inconclusive outcome. No stated cut-off is given here; in the data, active means normalized growth mostly below about 0.91 (no sharp cut-off); inconclusive means no clear call, values can overlap the other calls; inactive means mostly above about 0.92. Some of the results follow.

Assay: chemical genetic growth profiling, strain panel (AID 1159580);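 further: tested at 20 µM; growth read once vehicle control cultures reached saturation at 30 °C; 1 = growth at the plate median or of vehicle wells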
Conditions: S. cerevisiae deletion strains, growth OD

Measured: normalized growth

C=C1C2=CC(=O)O[C@@H](c3ccoc3)[C@]2(C)CCC1[C@@]1(C)C=CC(=O)C(C)(C)[C@@H]1CC(=O)OC (stereo partly drawn)
inactive: locus YAL021C, strain ccr4, stronger effect = lower value 1.04 | locus YAL026C, strain drs2, stronger effect = lower value 0.996 | locus YAL030W, strain snc1, stronger effect = lower value 0.998 | locus YBL061C, strain skt5, stronger effect = lower value 0.999 | locus YBR009C, strain hhf1, stronger effect = lower value 1.02 | locus YBR021W, strain FUR4, stronger effect = lower value 0.989 | locus YBR023C, strain chs3, stronger effect = lower value 1.01 | locus YBR171W, strain sec66, stronger effect = lower value 0.983 | locus YBR229C, strain ROT2, stronger effect = lower value 1 | locus YBR231C, strain swc5, stronger effect = lower value 0.982 | locus YBR279W, strain paf1, stronger effect = lower value 1 | locus YCL011C, strain gbp2, stronger effect = lower value 1.01 | locus YCL016C, strain dcc1, stronger effect = lower value 1.04 | locus YCL029C, strain bik1, stronger effect = lower value 0.983 | locus YCL061C, strain MRC1, stronger effect = lower value 1.01 | locus YCL069W, strain vba3, stronger effect = lower value 0.984 | locus YCR088W, strain abp1, stronger effect = lower value 0.982 | locus YDL005C, strain med2, stronger effect = lower value 0.996 | locus YDL035C, strain GPR1, stronger effect = lower value 0.991 | locus YDL040C, strain nat1, stronger effect = lower value 0.999 | locus YDL074C, strain BRE1, stronger effect = lower value 1.02 | locus YDL101C, strain DUN1, stronger effect = lower value 1.01 | locus YDL185W, strain tfp1, stronger effect = lower value 0.988 | locus YDL192W, strain arf1, stronger effect = lower value 0.999 | locus YDR001C, strain nth1, stronger effect = lower value 0.994 | locus YDR069C, strain doa4, stronger effect = lower value 0.991 | locus YDR101C, strain arx1, stronger effect = lower value 0.958 | locus YDR137W, strain rgp1, stronger effect = lower value 0.999 | locus YDR150W, strain NUM1, stronger effect = lower value 1.01 | locus YDR159W, strain sac3, stronger effect = lower value 0.953 | locus YDR162C, strain NBP2, stronger effect = lower value 1 | locus YDR195W, strain ref2 0.95 | locus YDR297W, strain sur2, stronger effect = lower value 0.988 | locus YDR318W, strain mcm21, stronger effect = lower value 1.01 | locus YDR334W, strain swr1, stronger effect = lower value 0.982 | locus YDR335W, strain msn5, stronger effect = lower value 0.997 | locus YDR388W, stronger effect = lower value 1 | locus YDR392W, strain spt3, stronger effect = lower value 1.03 | locus YDR502C, strain sam2, stronger effect = lower value 0.988 | locus YEL003W, strain gim4, stronger effect = lower value 0.994 | locus YEL037C, strain rad23, stronger effect = lower value 1 | locus YEL061C, strain CIN8 (second series), stronger effect = lower value 0.978 | locus YER015W, strain faa2, stronger effect = lower value 1.01 | locus YER016W, strain bim1, stronger effect = lower value 0.985 | locus YER110C, stronger effect = lower value 0.997 | locus YER111C, strain swi4, stronger effect = lower value 0.986 | locus YER155C, strain BEM2 (second series), stronger effect = lower value 1.02 | locus YER155C, strain BEM2, stronger effect = lower value 0.982 | locus YER167W, strain BCK2, stronger effect = lower value 1 | locus YFR010W, strain ubp6, stronger effect = lower value 0.972 | locus YGL078C, strain dbp3, stronger effect = lower value 0.999 | locus YGL086W, strain mad1, stronger effect = lower value 0.999 | locus YGL167C, strain pmr1, stronger effect = lower value 1.01 | locus YGL173C, strain kem1, stronger effect = lower value 0.99 | locus YGL227W, strain vid30, stronger effect = lower value 0.992 | locus YGL240W, strain doc1, stronger effect = lower value 0.994 | locus YGL248W, strain PDE1, stronger effect = lower value 1.01 | locus YGL253W, strain hxk2, stronger effect = lower value 0.937 | locus YGR078C, strain PAC10, stronger effect = lower value 1.01 | locus YGR135W, strain pre9, stronger effect = lower value 1.01 | locus YGR252W, strain gcn5, stronger effect = lower value 0.976 | locus YHR013C, strain ard1, stronger effect = lower value 1.01 | locus YHR027C, strain rpn1, stronger effect = lower value 0.976 | locus YHR079C, strain IRE1 (second series), stronger effect = lower value 0.985 | locus YHR094C, strain hxt1, stronger effect = lower value 0.996 | locus YHR129C, strain ARP1, stronger effect = lower value 1.01 | locus YHR142W, strain chs7, stronger effect = lower value 1.01 | locus YHR200W, strain rpn10, stronger effect = lower value 1 | locus YIL066C, strain RNR3, stronger effect = lower value 1.01 | locus YIL073C, strain SPO22, stronger effect = lower value 1.02 | locus YIL125W, strain kgd1, stronger effect = lower value 0.995 | locus YIR030C, strain dcg1, stronger effect = lower value 1 | locus YJL092W, strain hpr5, stronger effect = lower value 0.984 | locus YJL095W, strain BCK1 (second series), stronger effect = lower value 0.986 | locus YJL095W, strain BCK1, stronger effect = lower value 1.02 | locus YJL115W, strain asf1, stronger effect = lower value 0.999 | locus YJL129C, strain trk1, stronger effect = lower value 0.99 | locus YJL134W, strain LCB3, stronger effect = lower value 0.997 | locus YJL154C, strain vps35, stronger effect = lower value 0.995 | locus YJL164C, strain tpk1, stronger effect = lower value 1.02 | locus YJL166W, strain qcr8, stronger effect = lower value 0.996 | locus YJL168C, strain set2, stronger effect = lower value 1 | locus YJL187C, strain SWE1 (second series), stronger effect = lower value 1.01 | locus YJL187C, strain SWE1, stronger effect = lower value 0.99 | locus YJR075W, strain HOC1, stronger effect = lower value 0.993 | locus YKL009W, strain mrt4, stronger effect = lower value 0.976 | locus YKL068W, stronger effect = lower value 0.997 | locus YKL085W, strain MDH1 (second series), stronger effect = lower value 0.992 | locus YKL085W, strain MDH1, stronger effect = lower value 0.992 | locus YKL160W, strain elf1, stronger effect = lower value 1.06 | locus YKR001C, strain vps1, stronger effect = lower value 0.998 | locus YKR026C, strain gcn3, stronger effect = lower value 0.976 | locus YKR091W, strain srl3, stronger effect = lower value 0.994 | locus YLL001W, strain dnm1, stronger effect = lower value 0.99 | locus YLL026W, stronger effect = lower value 0.989 | locus YLL041C, strain sdh2, stronger effect = lower value 0.987 | locus YLR027C, strain aat2, stronger effect = lower value 0.978 | locus YLR039C, strain RIC1, stronger effect = lower value 1.05 | locus YLR058C, strain SHM2, stronger effect = lower value 1.01 | locus YLR102C, strain apc9, stronger effect = lower value 1 | locus YLR221C, strain rsa3, stronger effect = lower value 0.987 | locus YLR258W, strain gsy2, stronger effect = lower value 1.02 | locus YLR262C, strain YPT6 (second series), stronger effect = lower value 0.997 | locus YLR262C, strain YPT6, stronger effect = lower value 1.08 | locus YLR268W, strain sec22, stronger effect = lower value 0.996 | locus YLR320W, strain mms22, stronger effect = lower value 1.01 | locus YLR342W, strain FKS1 (second series), stronger effect = lower value 1.01 | locus YLR342W, strain FKS1, stronger effect = lower value 0.995 | locus YLR357W, strain rsc2, stronger effect = lower value 1.03 | locus YLR370C, strain arc18, stronger effect = lower value 0.97 | locus YLR371W, strain rom2, stronger effect = lower value 0.998 | locus YLR384C, strain iki3, stronger effect = lower value 1 | locus YLR418C, strain cdc73, stronger effect = lower value 1.01 | locus YML016C, strain PPZ1, stronger effect = lower value 0.998 | locus YML032C, strain rad52, stronger effect = lower value 0.984 | locus YML120C, strain ndi1, stronger effect = lower value 1.02 | locus YML124C, strain tub3, stronger effect = lower value 0.997 | locus YMR058W, strain fet3, stronger effect = lower value 1 | locus YMR078C, strain ctf18, stronger effect = lower value 1 | locus YMR125W, strain sto1, stronger effect = lower value 1 | locus YMR129W, stronger effect = lower value 0.991 | locus YMR205C, strain PFK2, stronger effect = lower value 1.07 | locus YMR223W, strain ubp8, stronger effect = lower value 0.989 | locus YMR231W, strain pep5, stronger effect = lower value 0.973 | locus YMR307W, strain GAS1, stronger effect = lower value 1.03 | locus YNL067W, strain RPL9B, stronger effect = lower value 1 | locus YNL071W, strain lat1, stronger effect = lower value 0.996 | locus YNL209W, strain ssb2, stronger effect = lower value 1.03 | locus YNL233W, strain BNI4, stronger effect = lower value 1.01 | locus YNL248C, strain rpa49, stronger effect = lower value 0.966 | locus YNL250W, strain rad50, stronger effect = lower value 0.997 | locus YNL271C, strain bni1, stronger effect = lower value 0.995 | locus YNL298W, strain CLA4, stronger effect = lower value 0.988 | locus YNL307C, strain MCK1, stronger effect = lower value 1 | locus YNL322C, strain KRE1 (second series), stronger effect = lower value 0.995 | locus YNL322C, strain KRE1, stronger effect = lower value 0.995 | locus YNR049C, strain mso1, stronger effect = lower value 0.99 | locus YNR052C, strain pop2, stronger effect = lower value 1.01 | locus YOL012C, strain htz1 1.06 | locus YOL147C, strain pex11, stronger effect = lower value 0.996 | locus YOR001W, strain rrp6, stronger effect = lower value 0.947 | locus YOR061W, strain CKA2, stronger effect = lower value 0.994 | locus YOR069W, strain VPS5, stronger effect = lower value 1 | locus YOR070C, strain gyp1, stronger effect = lower value 1 | locus YOR080W, strain dia2, stronger effect = lower value 0.983 | locus YOR083W, strain WHI5, stronger effect = lower value 1.06 | locus YOR106W, strain vam3, stronger effect = lower value 1.03 | locus YOR136W, strain idh2, stronger effect = lower value 0.993 | locus YOR144C, strain elg1, stronger effect = lower value 0.995 | locus YOR184W, strain ser1, stronger effect = lower value 0.992 | locus YOR265W, strain rbl2, stronger effect = lower value 0.984 | locus YOR270C, strain vph1, stronger effect = lower value 0.991 | locus YOR290C, strain snf2, stronger effect = lower value 1.06 | locus YOR316C, strain cot1, stronger effect = lower value 0.95 | locus YPL051W, strain arl3, stronger effect = lower value 0.985 | locus YPL078C, strain atp4, stronger effect = lower value 1.05 | locus YPL106C, strain sse1, stronger effect = lower value 1.08 | locus YPL240C, strain hsp82, stronger effect = lower value 0.992 | locus YPR119W, strain clb2, stronger effect = lower value 1 | locus YPR141C, strain kar3, stronger effect = lower value 0.999 | locus YPR163C, strain tif3, stronger effect = lower value 0.991 | locus YPR167C, strain met16, stronger effect = lower value 0.992 | strain wtn01, stronger effect = lower value 0.978
